# Source: PubChem BioAssay (NCATS)
# Values without a mark were called inactive. Results filed as inconclusive are left out. A call without a number means that no potency is given here. The source made the active and inactive calls. Calls follow the shape of the dose curve; as a rule, active = well fitted curve in the direction sought with a large enough effect; inconclusive = small, poorly fitted or top-dose-only effect, or another doubt; inactive = no such curve, though single readings can be large; an effect the other way counts as inactive or inconclusive.
# Columns and labels:
# [1] = biological target: Glutathione peroxidase 1 (Homo sapiens) (UniProt P07203); assay: Primary qHTS Assay for Inhibitors of Recombinant Selenoprotein Glutathione Peroxidase 1 (GPX1) (AID 1845191); also: nearly all actives have a fitted effect of over 65% in size
# Chain of Glutathione peroxidase 1 (Homo sapiens) (P07203 whole entry, looked up): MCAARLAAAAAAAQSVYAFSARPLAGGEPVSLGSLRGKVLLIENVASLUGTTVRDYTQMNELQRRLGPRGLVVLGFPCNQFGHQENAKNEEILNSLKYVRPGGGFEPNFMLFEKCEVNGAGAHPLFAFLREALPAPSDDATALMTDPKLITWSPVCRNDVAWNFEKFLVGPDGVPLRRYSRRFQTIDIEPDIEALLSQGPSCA
# Method in brief: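 NADPH consumption tracked by fluorescence at 340/450 nm between t=0 and t=15 min, room temperature. Final mix: 10 nM GPX1, 100 nM glutathione reductase, 1 mM GSH, 0.5 mM NADPH, 0.5 mM cumene hydroperoxide, 0.01% BSA; 30 min compound–enzyme preincubation.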
# [2] = biological target: Phospholipid hydroperoxide glutathione peroxidase GPX4 (Homo sapiens) (UniProt P36969); assay: Primary qHTS Assay for Inhibitors of Recombinant Selenoprotein Glutathione Peroxidase 4 (GPX4) (AID 1845192); also: nearly all actives have a fitted effect of over 65% in size; as to activity change, negative = inhibition: series mostly up to about 50 µM
# Chain of Phospholipid hydroperoxide glutathione peroxidase GPX4 (Homo sapiens) (P36969 whole entry, looked up): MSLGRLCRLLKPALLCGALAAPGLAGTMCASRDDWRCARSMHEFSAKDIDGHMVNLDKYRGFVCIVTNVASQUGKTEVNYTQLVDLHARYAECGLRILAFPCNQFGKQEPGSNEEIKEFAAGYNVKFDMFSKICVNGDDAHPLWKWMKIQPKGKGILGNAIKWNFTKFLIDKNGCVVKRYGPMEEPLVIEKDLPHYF
# Method in brief: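 NADPH consumption followed by fluorescence at 340/450 nm, t=0 and after 15 min at room temperature. Reaction started with cumene hydroperoxide (0.5 mM final) after 30 min compound–GPX4 preincubation; final 200 nM GPX4, 100 nM GR, 1 mM GSH, 0.5 mM NADPH.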
# [3] = biological target: Luciferin 4-monooxygenase (Photinus pyralis) (UniProt P08659); assay: Primary firefly luciferase (FLuc) qHTS assay for identification of artifact compounds. (AID 1845220); also: nearly all actives have a fitted effect of over 60% in size; also: potency is read from the fitted curve at half-maximal effect; as to activity change, negative = inhibition: series mostly up to about 54 µM
# Method in brief: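 FLuc 10 nM; luciferin 10 uM; ATP 10 uM; Tris-acetate pH 7.6, Mg-acetate 10 mM; 15 min RT preincubation; 5 min reaction; luminescence.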
# [4] = Primary fluorescence-based thiol-reactive (MSTI) qHTS assay for identification of artifact compounds. (AID 1845221); also: nearly all actives have a fitted effect of over 65% in size; also: potency is read from the fitted curve at half-maximal effect;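 as to activity change, negative = thiol reactive: series mostly up to about 54 µM; thiol-reactive compounds lower the probe fluorescence signal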
# Method in brief: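 First, 4 uM MSTI in 2% DMSO/PBS pH 7.4 was dispensed; next, compounds were added; then plates sat 1 h at room temperature without light. Finally, emission at 598 nm was recorded.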
# [5] = system: Nanoluciferase (engineered Oplophorus gracilirostris luciferase); assay: Primary Nanoluciferase (NLuc) qHTS assay for identification of artifact compounds. (AID 1845222);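 also: NLuc secreted into diluted conditioned medium of S16 cells; series mostly up to about 54 µM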
# Method in brief: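 NLuc from S16 cell medium (1:55) plus test compounds, 15 min, room temperature. Luminescence after Nano-Glo (1:100) addition, 5 min.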
# [6] = Primary redox qHTS assay for identification of artifact compounds. (AID 1845223)
# Method in brief: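 Redox-cycling detection via DTT (250 uM final) oxidation coupled to Amplex Red (25 uM)/HRP (250 mU/mL) in HBSS. 15 min preincubation plus 30 min after DTT, room temperature. Ex/Em 525/598 nm; 4-parameter Hill fit against DMSO and 10 uM DA3003.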
SMILES,Potency [1],Potency [2],Potency [3],Potency [4],Potency [5],Potency [6],"activity change, negative = inhibition [3]","activity change, negative = thiol reactive [4]","activity, negative = inhibition [5]",redox activity (% of DA3003) [6]
N#CC(CCCN1CCN(/N=C/c2cccnc2)CC1)(c1ccccc1)c1ccccc1,inactive,inactive,inactive,inactive,inactive,inactive,–,–,–,–
O=C(Nc1ccn(Cc2ccc(O)cc2C(F)(F)F)n1)c1c(F)cccc1F,inactive,inactive,inactive,inactive,inactive,inactive,–,–,–,–
CC(=O)O[C@@H]1C[C@@]2(C)C(CC[C@]3(C)C2CC=C2C4CC(C)(C)CC[C@]4(C(=O)O)CC[C@]23C)C(C)(C)[C@H]1O (stereo not given in full),inactive,inactive,inactive,inactive,inactive,inactive,–,–,–,–
O=C(NCC1(c2nc(-c3ccccc3)cs2)CCOCC1)c1cccc(-c2noc(C(F)(F)F)n2)c1,inactive,inactive,inactive,inactive,inactive,inactive,–,–,–,–
COC(=O)c1cc(Br)cnc1N1CCC(NC2CCCCC2)C(O)C1 (stereo not given),inactive,inactive,inactive,inactive,inactive,inactive,–,–,–,–
C=C1C(=O)O[C@@H]2C=C(COC(C)=O)CC/C=C(\CO)CC[C@@H]12,inactive,inactive,inactive,inactive,inactive,inactive,–,–,–,–
O=C(Nc1ccc(Cl)cc1)C1CCCN(C(=O)c2cccc(-c3ccco3)c2)C1 (stereo not given),inactive,inactive,inactive,inactive,inactive,inactive,–,–,–,–
COC(=O)CC(O)CC(O)/C=C/c1c(C)ccc2c1C(OC(C)=O)CC(C)C2 (stereo not given),inactive,inactive,inactive,inactive,inactive,inactive,–,–,–,–
COc1ccc(C2(CNC(=O)c3ccc(NC(=O)c4ccco4)cc3)CCOCC2)cc1,inactive,inactive,inactive,inactive,inactive,inactive,–,–,–,–
COc1cc(C(=O)NCC2(N(C)C)CCCC2)cc(OC)c1OCc1ccccc1,inactive,inactive,inactive,inactive,inactive,inactive,–,–,–,–
Cc1ccc(NC(=O)c2ccc(CN3CCNCC3)cc2)cc1Nc1nccc(-c2cccnc2)n1,inactive,inactive,6.75 µM (active),inactive,inactive,inactive,–,–,–,–
CCCCNc1ncc2c(-c3ccc(S(=O)(=O)N4CCOCC4)cc3)nn(C3CCC(O)CC3)c2n1 (stereo not given),inactive,inactive,inactive,inactive,inactive,inactive,–,–,–,–
COC(=O)N1CCC(n2ncc3c(N4CCOCC4)nc(-c4ccc(NC(=O)NC5CC5)cc4)nc32)CC1,inactive,inactive,inactive,inactive,inactive,inactive,–,–,–,–
Clc1ccc(Cn2c(Cc3ccccc3)nc3ccccc32)cc1,inactive,inactive,inactive,inactive,inactive,inactive,–,–,–,–
CNCc1cc(-c2ccccc2F)n(S(=O)(=O)c2cccnc2)c1,inactive,inactive,inactive,inactive,inactive,inactive,–,–,–,–
COc1ccncc1C(=O)NC(=O)Nc1ccc(-c2ccccc2)c(C(F)(F)F)c1,inactive,inactive,inactive,inactive,inactive,inactive,–,–,–,–
COc1cc(C(C)C)c(Oc2cnc(N)nc2N)cc1I,inactive,inactive,inactive,inactive,inactive,inactive,–,–,–,–
CC(C)C[C@H](C(=O)O)c1cc(-c2ccc(C(F)(F)F)cc2)cc(-c2ccc(C(F)(F)F)cc2)c1,inactive,inactive,inactive,inactive,inactive,inactive,–,–,–,–
C=C1C(=O)O[C@@H]2C3C(=C(C)[C@@H](O)[C@@H](OC(=O)/C(=C/C)COC(C)=O)[C@@H]12)C(=O)[C@H]1O[C@@]31C (stereo not given in full),inactive,inactive,inactive,inactive,inactive,inactive,–,–,–,–
Cc1nc(N2CCN(C(=O)c3ccco3)CC2)c2c3c(sc2n1)CCCC3,inactive,inactive,inactive,inactive,inactive,inactive,–,–,–,–
CC1(C)C2CCC(CO[C@@H]3O[C@H](CO[C@@H]4OC[C@](O)(CO)[C@H]4O)[C@@H](O)[C@H](O)[C@H]3O)C1C2 (stereo not given in full),inactive,inactive,inactive,inactive,inactive,inactive,–,–,–,–
C=C1CCC2C(C)(C)CCCC2(C)C1CC/C(C)=C\CO (stereo not given),inactive,inactive,inactive,inactive,inactive,inactive,–,–,–,–
O=S(=O)(c1ccc(Cl)cc1)N1CCN(c2ccnc3cc(Cl)ccc23)CC1,inactive,inactive,inactive,inactive,inactive,inactive,–,–,–,–
CC(=O)O[C@@H]1[C@@H](O)[C@H](O[C@@H]2[C@@H](O)[C@@H](O)[C@H](O[C@H]3[C@H](O[C@H]4[C@H](O[C@H]5CC[C@@]6(C)C(CC[C@]7(C)C6CC=C6[C@@H]8CC(C)(C)CC[C@]8(C(=O)O)CC[C@]67C)[C@]5(C)CO)O[C@H](CO)[C@@H](O)[C@@H]4O)OC[C@@H](O)[C@@H]3O)O[C@H]2C)OC[C@H]1O (stereo not given in full),inactive,inactive,–,–,–,–,-4.72% [at 11.6 µM],377% [at 11.5 µM],1.48% [at 11.6 µM],0.129% [at 11.5 µM]
C=C1C(=O)O[C@@H]2[C@H]1CC[C@H](C)[C@]1(CCC(=O)O1)C2(C)O (stereo not given in full),inactive,inactive,inactive,inactive,inactive,inactive,–,–,–,–

SMILES,Potency [1],Potency [2],Potency [3],Potency [4],Potency [5],Potency [6],"activity change, negative = inhibition [3]","activity change, negative = thiol reactive [4]","activity, negative = inhibition [5]",redox activity (% of DA3003) [6]
O=C(OC1CN2CCC1CC2)N1CCc2ccccc2C1c1ccccc1 (stereo not given),inactive,inactive,inactive,inactive,inactive,inactive,–,–,–,–
CNC(=O)COC(=O)N1CCC(CCc2ccc(Cl)cc2)CC1,inactive,inactive,inactive,inactive,inactive,inactive,–,–,–,–
CC(C)C[C@@H](N)C(=O)N[C@H]1C(=O)N[C@@H](CC(N)=O)C(=O)N[C@H]2C(=O)N[C@H]3C(=O)N[C@H](C(=O)N[C@H](C(=O)O)c4cc(O)cc(O)c4-c4cc3ccc4O)[C@H](O)c3ccc(c(Cl)c3)Oc3cc2cc(c3O[C@@H]2O[C@H](CO)[C@@H](O)[C@H](O)[C@H]2O[C@H]2C[C@](C)(N)[C@H](O)[C@H](C)O2)Oc2ccc(cc2Cl)[C@H]1O,inactive,inactive,inactive,inactive,inactive,inactive,–,–,–,–
CC(C)(C[C@@](O)(Cc1cc2ccncc2[nH]1)C(F)(F)F)c1cc(F)ccc1O,inactive,inactive,inactive,inactive,inactive,inactive,–,–,–,–
CC(C)C[C@H](CO)Nc1nc(S[C@@H](C)c2ccccc2)nc2nc(N)sc12,inactive,inactive,inactive,inactive,inactive,inactive,–,–,–,–
COc1ccc(-c2cnc3c(-c4cccc5ncccc45)cnn3c2)cc1,inactive,inactive,inactive,inactive,inactive,inactive,–,–,–,–
O=C(NCCN1CCC(n2c(=O)[nH]c3ccccc32)CC1)c1cc2cc(F)ccc2[nH]1,inactive,inactive,inactive,inactive,inactive,inactive,–,–,–,–
COc1cc(O)cc(/C=C/c2cccc(O)c2)c1,inactive,inactive,10.7 µM (active),18.9 µM (active),inactive,inactive,–,–,–,–
COc1ccc(NC(=O)c2ccc(C(=N)N(C)C)cc2)c(C(=O)Nc2ccc(Cl)cn2)c1,inactive,inactive,inactive,inactive,inactive,inactive,–,–,–,–
COc1ccc(-n2c(SCCCN3C(=O)c4cccc5cccc(c45)C3=O)nnc2-c2ccncc2)cc1,inactive,inactive,inactive,inactive,inactive,inactive,–,–,–,–
O=C(c1ccc(Cl)cc1)N1CCN(c2ccnc3cc(Cl)ccc23)CC1,inactive,inactive,inactive,inactive,inactive,inactive,–,–,–,–
C=CCCN1CCC2(CC1)CN(C(=O)c1c(F)cccc1F)c1ccc(Cl)cc12,inactive,inactive,inactive,inactive,inactive,inactive,–,–,–,–
O=C(CCl)Nc1cccc(NC2=NS(=O)(=O)c3ccccc32)c1,inactive,inactive,inactive,inactive,inactive,inactive,–,–,–,–
CC(C)OC(=O)N1CCC(Oc2ncnc3c2cnn3-c2ccc(S(C)(=O)=O)cc2F)CC1,inactive,inactive,inactive,inactive,inactive,inactive,–,–,–,–
CC1(C=O)CCCC2(C)C1CCC13CC(CO)C(CCC12)C3 (stereo not given),inactive,inactive,inactive,inactive,inactive,inactive,–,–,–,–
CC(C)C[C@@H]1NC(=O)[C@@H](Cc2ccccc2)NC(=O)C(CCCCCC(=O)C2CO2)NC(=O)[C@@H]2CCCCN2C1=O (stereo not given in full),inactive,inactive,inactive,inactive,inactive,inactive,–,–,–,–
CCOC(=O)c1ccc(OCCC2CCN(c3ccc(C)nn3)CC2)cc1,inactive,inactive,inactive,inactive,inactive,inactive,–,–,–,–
C=C(C)C(=O)OC1CC2(C)OC(=CC2=O)C(=C)CC2OC(=O)C(=C)C12 (stereo not given),inactive,inactive,inactive,inactive,inactive,inactive,–,–,–,–
CC(O)(C(=O)O)C1CCC2(C)C1CCC1(C)C2CCC2C3(C)CCC(O)C(C)(COC4OC(CO)C(O)C(O)C4O)C3CCC21C (stereo not given),inactive,inactive,inactive,inactive,inactive,inactive,–,–,–,–
COC1=CC(=O)C=C(C)C12Oc1c(Cl)c(OC)cc(OC)c1C2=O (stereo not given),inactive,inactive,inactive,inactive,inactive,inactive,–,–,–,–
CCOc1ccc(S(=O)(=O)N2CCCCCC2)c2ccccc12,inactive,inactive,inactive,inactive,inactive,inactive,–,–,–,–
COc1ccc(-c2csc(NC(=O)[C@H]3CCCCN3S(=O)(=O)c3ccc(C)cc3)n2)cc1,inactive,inactive,inactive,inactive,inactive,inactive,–,–,–,–
COc1ccc2c(c1O[C@H]1CCNC1)CCC2,inactive,inactive,inactive,inactive,inactive,inactive,–,–,–,–
CC(C)[C@@H](c1ccc(C(F)(F)F)cc1CN(Cc1cc(C(F)(F)F)cc(C(F)(F)F)c1)c1nnn(C)n1)N1CCC(C(=O)O)CC1,inactive,inactive,inactive,inactive,inactive,inactive,–,–,–,–
CC(=O)C1(C)CCC2C3C=C(C)C4=CC(=O)CCC4(C)C3CCC21C (stereo not given),inactive,inactive,inactive,inactive,inactive,inactive,–,–,–,–
